Screening data from PubChem BioAssay.
PP5 primary: PP5 phosphatase inhibitors, primary screen, biochemical, fluorescence; Serine/threonine-protein phosphatase 5 (Homo sapiens), P53041; purified PP5c, OMFP substrate fluorescence; inhibition, % at 6.7 µM; actives 0.18% (n = 320,000);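 active means inhibition above the campaign's mean inhibition across all tested compounds plus 3 SD, cut at about 9.5% in these data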
Target sequence (P53041 whole entry, looked up): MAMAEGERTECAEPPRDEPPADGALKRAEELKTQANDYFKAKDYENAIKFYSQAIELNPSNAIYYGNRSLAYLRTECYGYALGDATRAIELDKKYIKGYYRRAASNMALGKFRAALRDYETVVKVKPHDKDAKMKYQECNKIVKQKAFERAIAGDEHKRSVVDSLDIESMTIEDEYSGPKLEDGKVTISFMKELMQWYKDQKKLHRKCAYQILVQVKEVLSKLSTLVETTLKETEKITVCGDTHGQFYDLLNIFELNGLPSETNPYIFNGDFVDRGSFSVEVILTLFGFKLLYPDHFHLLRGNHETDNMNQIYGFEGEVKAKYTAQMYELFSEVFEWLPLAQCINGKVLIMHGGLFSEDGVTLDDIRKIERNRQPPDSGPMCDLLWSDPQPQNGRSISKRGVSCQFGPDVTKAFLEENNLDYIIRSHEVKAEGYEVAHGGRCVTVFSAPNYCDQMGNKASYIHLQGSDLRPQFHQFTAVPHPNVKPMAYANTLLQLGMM
Exocytosis inh: LAMP-1 surface exposure blockers, TALL-104 cells – cell-based, flow cytometry, MLPCN library, primary screen; TALL-104 LAMP-1 surface exposure; cells stimulated with thapsigargin and PMA; inhibition, % at 10 µM; actives 0.66% (n = 360,000); AID 651702, 2012;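 active means inhibition above about 55%, limit read from the data; inconclusive means no clear call, values can overlap the other calls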
IDE cell activ: human IDE activators in live cells, primary screen, fluorescence polarization, HEK cells, FAbeta-B substrate; actives 0.073% (n = 340,000); Insulin-degrading enzyme (Homo sapiens), P14735; activation, % at 5.96 µM; AID 493087, 2011; FAbeta-B cleavage; 0% vehicle, 100% cell-free pure enzyme wells;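 active means activation above the mean of all tested compounds plus 3 SD, set per screening campaign, cut at about 17% in these data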
PP1 counter: PP1-alpha phosphatase inhibitors, primary screen, counter-screen for PP5 inhibitor project, biochemical, fluorescence, OMFP substrate, single point; purified PP1alpha; inhibition, % at 6.7 µM; Serine/threonine-protein phosphatase PP1-alpha catalytic subunit (Homo sapiens), P62136; AID 2235, 2010; actives 0.9% (n = 320,000);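 active means inhibition above the mean inhibition of all tested compounds plus 3 SD, computed separately for each screening campaign, cut at about 15% in these data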
SKKanGAS inh: S. pyogenes SKKanGAS growth inhibitors in kanamycin, primary screen, streptokinase expression inhibitor project, SKKanGAS strain, BacTiter-Glo luminescence. 6 h. inhibition, % at 7.5 µM. actives 1.3% (n = 300,000). AID 1662, 2009;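 active means mean replicate score, as percent of positive control median, at least 50; inconclusive means mean below 50 but one replicate at or above 50; inactive means mean and every replicate below 50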;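 further: strain carries kanamycin resistance gene driven by streptokinase promoter and grows in 40 µg/ml kanamycin; loss of luminescence reflects streptokinase promoter inhibition or plain growth inhibition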
IDE inh: human IDE inhibitors in live cells, primary screen, fluorescence polarization, HEK cells, FAbetaB substrate; actives 0.41% (n = 320,000); FAbetaB cleavage; AID 434962, 2010; inhibition, % at 5.59 µM;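 active means percent inhibition above the average of all tested compounds plus 3 SD, set per screening campaign, cut at about 16% in these data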;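 further: IDE supplied by intact live HEK cells; FP after avidin binding of uncleaved biotin substrate so inhibition keeps polarization high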
PP1 inh confirm: PP1 phosphatase inhibitors, confirmation, biochemical, fluorescence, OMFP substrate, triplicate | purified PP1alpha | actives 52% (n = 1,900) | shares compounds with PP1 counter | inhibition, % at 6.7 µM;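 active means mean PP1 inhibition above a set limit taken from the earlier primary screen, cut at about 15% in these data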
PP5 counter: PP5 phosphatase inhibition by PP1 hits, confirmation, counter-screen for PP1 inhibitor project, biochemical, fluorescence, triplicate. inhibition, % at 6.7 µM. actives 4% (n = 1,900). purified PP5c, OMFP fluorescence. shares compounds with PP1 counter;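 active means mean PP5 inhibition over triplicate wells above about 9.5% taken from the earlier PP1 screen, limit read from the data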
IDE inh confirm: human IDE inhibitors in live cells, confirmation, fluorescence polarization, HEK cells, FAbetaB substrate | shares compounds with IDE inh | actives 51% (n = 1,200) | inhibition, % at 5.59 µM | FAbetaB cleavage;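 active means mean inhibition across triplicate wells above the cutoff set by the earlier primary insulin-degrading enzyme screen, cut at about 16% in these data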
HEK293 tox: cytotoxicity in HEK cells, cytotoxicity control for IDE inhibitor project, cell-based, luminescence. shares compounds with IDE inh. HEK293 cytotoxicity, ATP luminescence. inhibition, % at 5.59 µM. actives 28% (n = 1,200). AID 449730, 2010; in the data active means inhibition above about 22%
A number is an active result; n = inactive; u = inconclusive; x = not tested or not shown. The list is not random: actives were taken first. Their share in the collection is about 2.8%.

SMILES	PP5 primary	Exocytosis inh	IDE cell activ	PP1 counter	SKKanGAS inh	IDE inh	PP1 inh confirm	PP5 counter	others
COCCNC(=O)[C@H]1N2C(=O)c3ccccc3C2SC1(C)C (stereo not given in full)	n	n	n	n	n	n	x	x
CC1(C(=O)O)CCN1C(=O)c1cccnc1Oc1ccccc1 (stereo not given)	x	n	x	x	x	x	x	x
C#CCOCCOCCOCCNc1nc(N2CCN(C(=O)[C@H](CCCCN)n3cc(CCCC)nn3)CC2)nc(N2CCN(C(=O)[C@H](Cc3ccc(O)cc3)n3cc(CCO)nn3)CC2)n1	n	n	n	21	n	n	n	n
COc1ccc(Cl)cc1C(=O)Nc1cccc(-c2ccc3nncn3n2)c1	n	n	n	51	n	17	45	n	IDE inh confirm=n;HEK293 tox=22
CCC(C(=O)O)n1c2ccccc2c2cn[nH]c(=O)c21 (stereo not given)	n	n	n	n	n	n	x	x
NC(=O)CC(NC(=O)Cc1ccc(Br)cc1)c1ccc(N2CCC(Cc3ccccc3)CC2)c([N+](=O)[O-])c1 (stereo not given)	n	n	n	23	n	n	n	n
COc1ccc2ccc(OCC(=O)NCC3CCCO3)cc2c1 (stereo not given)	x	n	n	x	x	x	x	x
O=C(/C=C/c1ccc(Cl)cc1)NC(=S)Nc1ccc(NC(=O)c2ccco2)cc1	n	n	n	21	n	43	24	n	IDE inh confirm=17;HEK293 tox=77
CCNC(=O)CSC1=N/C(=C\c2ccc(O)c(OCC)c2)C(=O)N1c1ccc(OC(F)F)cc1	n	n	n	18	n	70	19	n	IDE inh confirm=148;HEK293 tox=n
Nc1c(C(=O)Nc2nc3ccccc3s2)sc2nc(-c3cccs3)ccc12	n	n	n	31	50	29	32	n	IDE inh confirm=37;HEK293 tox=81
COc1ccc(-c2csc(NC(=O)C3COc4ccccc4O3)n2)cc1OC (stereo not given)	n	n	n	n	n	n	x	x
Cc1ccc(S(=O)(=O)c2nnn3c2nc(NCCCN2CCCC2=O)c2ccccc23)cc1C	n	n	n	n	n	n	x	x
CN1CCN(S(=O)(=O)c2cccc(C(=O)Oc3cccc(Br)c3)c2)CC1	n	n	n	n	n	n	x	x
CC1CCCC(NC(=O)C2COc3ccccc3O2)C1C (stereo not given)	n	n	n	n	x	n	x	x
COC(=O)CCC(=O)OC1(C)C(=O)C2=CN(c3ccc(OC)cc3)C(c3ccc(OC)cc3)=CC2=C(Br)C1=O (stereo not given)	n	n	n	20	n	n	16	20
Cn1cnnc1SCc1ccc(C(=O)N=Nc2c(O)n(Cc3ccc(Cl)cc3)c3ccccc23)cc1	n	n	n	20	57	n	16	n
N=C1/C(=C\c2coc3ccccc3c2=O)C(=O)N=C2SC(c3ccncc3)=NN12	n	n	n	34	n	42	39	n	IDE inh confirm=20;HEK293 tox=n
CCc1nnc(NS(=O)(=O)c2ccc(NC(=S)NC(=O)/C=C/c3ccccc3)cc2)s1	n	n	n	n	n	n	x	x
O=C(NCCc1ccccc1)c1nc2c(nnn2Cc2ccccc2Cl)c(=O)[nH]1	n	n	n	47	n	n	21	n
CC(OC(=O)c1cc(=O)[nH]c2ccccc12)C(=O)Nc1ccccc1F (stereo not given)	n	n	n	n	n	n	x	x
CCc1ccc(Nc2n[n+](-c3ccccc3)c(-c3ccc(N(CC)CC)cc3)s2)cc1	n	n	n	24	n	19	n	n	IDE inh confirm=23;HEK293 tox=58
